In PubChem BioAssay (NCATS):
Inconclusive results are not listed. Entries that show only a call come without a potency. Calls of active or inactive are those of the source. The call rests on the fitted dose curve; in most records, active means well fitted cell-killing curve with a large enough effect; inconclusive means small, poorly fitted or top-dose-only effect; inactive means flat fitted curve, though single readings scatter.

Experiment: Cell Viability - LYMP2-007 (AID 979);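 further: cells exposed to compound for 24 h before reading; nearly all actives have a fitted effect of over 60% in size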
Settings: LYMP2-007 lymphoblastoid cell viability; series mostly up to 92.2 µM
Excerpt: NIH Chemical Genomics Center [NCGC]
NIH Molecular Libraries Screening Centers Network [MLSCN]
National Institutes of Environmental Health Sciences [NIEHS]
National Toxicology Program [NTP]
We have developed a 1536-well cell-based assay for quantitative high throughput screening (qHTS) against a number of cell lines to determine in vitro cytotoxicity of small molecules. This particular assay uses a human lymphoblastoid cell line (LYMP2-007) purchased from Coriell Institute for Medical Research.
NCGC Assay Protocol Summary:
The CellTiter-Glo luminescent cell viability assay (Promega) is a homogeneous method to measure the number of viable cells in culture. The end point readout of this assay is based on quantitation of intracellular ATP, an indicator of metabolic activity, using the luciferase reaction. Luciferase catalyzes the oxidation of beetle Luciferin to oxyluciferin and light in the presence of ATP. The luminescent signal is proportional to amount of ATP present.
Using the CellTiter-Glo luminescent cell viability assay, the amount of cellular ATP was measured in the lymphoblastoid cell line with complete culture medium following compound treatment for 24 hours. The assay was performed in opaque white Kalypsys 1536-well plates. In the screen, tetraoctylammonium bromide was used as positive control. Library compounds were measured for their ability to cause acute toxicity in the cell line, as reflected by a decrease in intracellular ATP levels, in a concentration-dependent manner. […] AC50 values were determined from concentration-response data modeled with the standard Hill equation.
qHTS protocol for CellTiter Glo lymphoblastoid cellular assay
[Step] [Parameter] [Value] [Description]
1. Reagent; 5 uL; 2500 lymphoblastoid cells/well
2. Time; 5 hr; 37 C incubation
4. Controls; 23 nL; Tetraoctylammonium bromide 6.4pM to 92 uM
5. Time; 24 hr; 37 C incubation
6. Reagent; 5 uL; CellTiter Glo reagent
7. Time; 30 min; Room Temperature
8. Detection; Luminescence; Viewlux plate reader
Keywords: cell viability, cytotoxicity, lymphoblastoid cell line, luminescence, NTPHTS, NTPHTS_NCGC, NIEHS, DSSTox, MLSMR, MLSCN, NIH Roadmap, qHTS, NCGC
Potency means the concentration at half of the fitted maximal effect.

Row | SMILES | Potency
1 | Cc1cc(=O)oc2cc(O)cc(O)c12 | inactive
2 | CC/C=C/C/C=C/C/C=C/CCCCCCCC(=O)OCC | 31.6 µM (active)
3 | COc1ccc(C)cc1N | inactive
4 | CC(CCC(=O)O)(c1ccc(O)cc1)c1ccc(O)cc1 | inactive
5 | CCOC(=O)C1OC1c1ccccc1 (stereo not given) | inactive
6 | O=[N+]([O-])c1ccccc1Nc1ccccc1 | inactive
7 | Cc1ccc2ccc3cccc4ccc1c2c34 | inactive
8 | CCCC(=O)OC(=O)CCC | inactive
9 | O=C(O)c1cc(N=Nc2ccc([N+](=O)[O-])cc2)ccc1O | inactive
10 | O=C(O)c1ccc([N+](=O)[O-])cc1 | inactive
11 | Oc1cc2c(cc1O)[C@H]1c3ccc(O)c(O)c3OC[C@@]1(O)C2 | 39.8 µM (active)
12 | NC(=O)Nc1nc2ccccc2[nH]1 | inactive
13 | O=[N+]([O-])c1cc(N(CCO)CCO)ccc1NCCO | inactive
14 | Brc1ccc(-c2ccccc2)cc1 | inactive
15 | O=C(O)/C=C/c1ccc(/C=C/C(=O)O)cc1 | inactive
16 | c1ccc(SCCSc2ccccc2)cc1 | inactive
17 | CC(C)OCC1CO1 (stereo not given) | inactive
18 | Oc1c(Cl)cc(Cl)c(Cl)c1Cl | inactive
19 | NC(=O)c1ccc([N+](=O)[O-])cc1 | inactive
20 | CCCCCCCCOc1ccc(C(=O)O)cc1 | inactive

Row | SMILES | Potency
21 | CC(=O)OC(C(=O)c1ccccc1)c1ccccc1 (stereo not given) | inactive
22 | Nc1ccc2c(c1)C(=O)c1ccccc1C2=O | inactive
23 | CCOc1ccc2nc(N)sc2c1 | inactive
24 | c1ccc(Nc2cccc3ccccc23)cc1 | inactive
25 | c1ccc2ncccc2c1 | inactive
26 | O=C1OC(=O)c2ccccc21 | inactive
27 | CCc1ccc(C(c2ccc(CC)cc2)C(Cl)Cl)cc1 | inactive
28 | OCC(CBr)(CBr)CBr | inactive
29 | CC(/C=C/C=C(C)/C=C/C(=O)O)=C\C=C\C=C(C)\C=C\C=C(C)\C=C\C(=O)O | inactive
30 | Cc1c(N)cccc1Cl | inactive
31 | CCC(Cl)CC(Cl)C(Cl)C(Cl)C(Cl)C(C)Cl (stereo not given) | inactive
32 | C=CC(=O)CC | inactive
33 | OCC(CO)(CBr)CBr | inactive
34 | Nc1ccc(N=Nc2ccccc2)c(N)c1 | inactive
35 | Oc1ccc2c(c1)OCO2 | inactive
36 | Cc1cccnc1 | inactive
37 | Brc1cc(Br)c(Oc2cc(Br)c(Br)cc2Br)cc1Br | inactive
38 | CCN(CC)c1ccc2c(C)cc(=O)oc2c1 | inactive
39 | CC(=O)Nc1cccc(C)c1 | inactive
40 | C1CCCNCC1 | inactive
